Records with an inconclusive call do not appear. The source made the active and inactive calls. Calls come from the whole dose curve; as a rule, active = well fitted curve in the direction sought with a large enough effect in the repeat runs; inconclusive = weak or mixed curves; inactive = no such curve, though single readings can be large; an effect the other way counts as inactive or inconclusive.
Columns and labels:
[1] = Caspase-3/7 induction in HepG2 cells by small molecules, qHTS assay (AID 1346978); note: nearly all actives have a fitted effect of over 15% in size; note: potency is the fitted concentration of half-maximal effect; for caspase activation: % is set by controls: 0 for no effect and ±100 for the full control effect
Summary of the method: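 Wild-type HepG2 cells (2,000/well) were settled 5 h at 37 C, 5% CO2, then exposed to compounds in DMSO for 17 h. Caspase-3/7 activity was read by luminescence 30 min after adding Caspase-Glo 3/7 reagent at room temperature.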

[2] = Caspase-3/7 induction in CHO-K1 cells by small molecules, qHTS cell viability counter screen (AID 1346979); note: nearly all actives have a fitted effect of over 35% in size; note: potency is the fitted concentration of half-maximal effect
Summary of the method: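 CellTiter-Fluor viability check, qHTS format: wild-type CHO-K1, 16hr compound treatment, 1hr reagent incubation, fluorescence read.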

[3] = Caspase-3/7 induction in CHO-K1 cells by small molecules, qHTS assay (AID 1346980); note: % is set by controls: 0 for no effect and ±100 for the full control effect; nearly all actives have a fitted effect of over 15% in size
Summary of the method: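 Wild-type cells were seeded at 1,500 per well and settled 5 hr at 37 C, 5% CO2, then exposed to DMSO-dissolved compounds for 17 hr. Caspase-Glo 3/7 reagent was added, and luminescence was read after 30min at room temperature.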

[4] = molecular target: Cytochrome P450 2D6 (Homo sapiens) (UniProt P10635); assay: Cytochrome P450 Family 2 Subfamily D Member 6 (CYP2D6) small molecule antagonists: luciferase reporter qHTS assay (AID 1671196); note: nearly all actives have a fitted effect of over 50% in size; note: potency is the fitted concentration of half-maximal effect; for activity change, negative = inhibition: series mostly up to about 120 µM; % is set by controls: 0 for no effect and ±100 for the full control effect
Summary of the method: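 Inhibition of CYP2D6 was gauged by loss of luminescence, since light produced tracks the luciferin generated from a proluciferin substrate. A 10 min room-temperature preincubation preceded 1 h NADPH-supported turnover.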

[5] = molecular target: Cytochrome P450 2C19 (Homo sapiens) (UniProt P33261); assay: Cytochrome P450 Family 2 Subfamily C Member 19 (CYP2C19) small molecule antagonists: luciferase reporter qHTS assay (AID 1671197); note: nearly all actives have a fitted effect of over 65% in size; note: potency is the fitted concentration of half-maximal effect
Summary of the method: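 Compounds were tested on CYP2C19 activity via proluciferin conversion to luciferin. The 37C, 1 h reaction followed NADPH addition; detection reagent stopped it.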

[6] = molecular target: Voltage-gated inwardly rectifying potassium channel KCNH2 (Homo sapiens) (UniProt Q12809); assay: Human Ether-a-go-go-Related Gene (hERG) channel small molecule antagonists: fluorescence cell-based qHTS assay (AID 1671200); note: nearly all actives have a fitted effect of over 50% in size; note: potency is the fitted concentration of half-maximal effect;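 for activity change, negative = inhibition: hERG-expressing U2OS cells given a thallium stimulus after FluxOR II dye loading; series mostly up to about 77 µM; % is set by controls: 0 for no effect and ±100 for the full control effect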
Summary of the method: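 Kinetic two-minute fluorescence traces, sampled at 1 s, were collected following thallium stimulus of U2OS cells (1000 per well) that had been cultured overnight at 37 C and loaded with FluxOR II.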

[7] = Human pregnane X receptor (PXR) small molecule agonists, qHTS cell viability counter screen (AID 1346977); note: nearly all actives have a fitted effect of over 50% in size; note: potency is the fitted concentration of half-maximal effect
Summary of the method: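 Tox21 qHTS format; PXR-Luc HepG2, 2,000/well, charcoal-stripped FBS 5%. Cpd exposure 24hr. Read: CellTiter-Fluor fluorescence, multiplexed with luciferase.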

[8] = Caspase-3/7 induction in HepG2 cells by small molecules, qHTS cell viability counter screen (AID 1346981); note: nearly all actives have a fitted effect of over 30% in size; note: potency is the fitted concentration of half-maximal effect
Summary of the method: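 Counter screen for cytotoxicity: HepG2 exposed 16 hr to compounds, then CellTiter-Fluor viability signal (fluorescence, 1 hr reagent incubation).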

[9] = molecular target: Nuclear receptor subfamily 1 group I member 2 (Homo sapiens) (UniProt O75469); assay: Human pregnane X receptor (PXR) small molecule agonists, qHTS assay (AID 1346982); note: nearly all actives have a fitted effect of over 35% in size; note: potency is the fitted concentration of half-maximal effect; for activation: % is set by controls: 0 for no effect and ±100 for the full control effect
Summary of the method: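 Luminescence (ONE-Glo, 30 min RT) after 24 hr compound exposure of PXR-Luc HepG2 cells; cells rested 5 hr post-plating in 5% charcoal-stripped FBS medium.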

[10] = molecular target: Cytochrome P450 2C9 (Homo sapiens) (UniProt P11712); assay: Cytochrome P450 Family 2 Subfamily C Member 9 (CYP2C9) small molecule antagonists: luciferase reporter qHTS assay (AID 1671198); note: nearly all actives have a fitted effect of over 50% in size; note: potency is the fitted concentration of half-maximal effect
Summary of the method: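 CYP2C9 activity was measured with a P450-Glo proluciferin substrate. Enzyme–substrate mix was held with compound for 10 min at room temperature, then NADPH regeneration solution was added for 1 h at 37C. Luciferin product was read as luminescence.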

[11] = molecular target: Cytochrome P450 3A4 (Homo sapiens) (UniProt P08684); assay: Cytochrome P450 Family 3 Subfamily A Member 4 (CYP3A4) small molecule antagonists: luciferase reporter qHTS assay (AID 1671201); note: nearly all actives have a fitted effect of over 50% in size; note: potency is the fitted concentration of half-maximal effect
Summary of the method: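 Proluciferin-to-luciferin conversion by CYP3A4, NADPH-regenerated, 1 h RT; luminescence read as RLU. Ketoconazole as control.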

[12] = molecular target: Cytochrome P450 1A2 (Homo sapiens) (UniProt P05177); assay: Cytochrome P450 Family 1 Subfamily A Member 2 (CYP1A2) small molecule antagonists: luciferase reporter qHTS assay (AID 1671199)
Summary of the method: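 Signal from luciferin formed by CYP1A2 from a proluciferin substrate is read as luminescence, expressed in relative luminescence units. Compounds sit with enzyme 10 min, NADPH-driven reaction runs 1 h, all at room temperature.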

[13] = molecular target: Nuclear receptor subfamily 1 group I member 2 (Rattus norvegicus) (UniProt Q9R1A7); assay: Rat pregnane X receptor (rPXR) activation by small molecules, qHTS assay (AID 1346983); settings: rPXR luciferase reporter cells, One-Glo luminescence, 24 h; max activation: active compounds read high; note: % is set by controls: 0 for no effect and ±100 for the full control effect; nearly all actives have a fitted effect of over 20% in size
Summary of the method: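 Cell-based rPXR luciferase reporter assay, 2,000 cells per well, rested 5hr at 37 C before compound addition in DMSO, then 24 hr at 37 C. One-Glo reagent was added and luminescence read after 30 min at room temperature.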

[14] = molecular target: Nuclear receptor subfamily 1 group I member 2 (Homo sapiens) (UniProt O75469); assay: CYP3A4 induction through human pregnane X receptor (PXR) by small molecules, qHTS assay (AID 1346984); note: % is set by controls: 0 for no effect and ±100 for the full control effect; nearly all actives have a fitted effect of over 40% in size
Summary of the method: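 DPX-2 reporter cells; 24h cpd, 37C; Luciferin-IPA 3uM final x3h; One-Glo 30 min RT; lumi read.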

[15] = molecular target: Nuclear receptor subfamily 1 group I member 2 (Homo sapiens) (UniProt O75469); assay: Human pregnane X receptor (PXR) activation by small molecules, qHTS assay (AID 1346985); note: potency is the fitted concentration of half-maximal effect; nearly all actives have a fitted effect of over 40% in size
Summary of the method: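 DPX-2 cells (HepG2 co-transfected with a PXR response element and a CYP3A4-promoter luciferase construct) were seeded at 2,000 per well, rested 5 hr at 37C, then exposed to DMSO-dissolved compounds for 24 hr. Activation was read as luciferase luminescence.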

Nuclear receptor subfamily 1 group I member 2 (Homo sapiens), sequence (O75469 whole entry, looked up): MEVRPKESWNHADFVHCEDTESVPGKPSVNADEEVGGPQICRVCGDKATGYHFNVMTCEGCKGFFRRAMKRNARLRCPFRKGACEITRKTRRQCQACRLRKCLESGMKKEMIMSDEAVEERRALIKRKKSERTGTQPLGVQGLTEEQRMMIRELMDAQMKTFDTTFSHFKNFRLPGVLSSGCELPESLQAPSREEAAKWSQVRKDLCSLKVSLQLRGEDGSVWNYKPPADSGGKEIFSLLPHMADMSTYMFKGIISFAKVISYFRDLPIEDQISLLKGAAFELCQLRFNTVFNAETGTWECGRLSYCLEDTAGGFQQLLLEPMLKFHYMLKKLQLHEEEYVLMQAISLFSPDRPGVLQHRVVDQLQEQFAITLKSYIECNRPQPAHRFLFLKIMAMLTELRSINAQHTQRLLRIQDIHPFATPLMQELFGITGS
Cytochrome P450 1A2 (Homo sapiens), sequence (P05177 whole entry, looked up): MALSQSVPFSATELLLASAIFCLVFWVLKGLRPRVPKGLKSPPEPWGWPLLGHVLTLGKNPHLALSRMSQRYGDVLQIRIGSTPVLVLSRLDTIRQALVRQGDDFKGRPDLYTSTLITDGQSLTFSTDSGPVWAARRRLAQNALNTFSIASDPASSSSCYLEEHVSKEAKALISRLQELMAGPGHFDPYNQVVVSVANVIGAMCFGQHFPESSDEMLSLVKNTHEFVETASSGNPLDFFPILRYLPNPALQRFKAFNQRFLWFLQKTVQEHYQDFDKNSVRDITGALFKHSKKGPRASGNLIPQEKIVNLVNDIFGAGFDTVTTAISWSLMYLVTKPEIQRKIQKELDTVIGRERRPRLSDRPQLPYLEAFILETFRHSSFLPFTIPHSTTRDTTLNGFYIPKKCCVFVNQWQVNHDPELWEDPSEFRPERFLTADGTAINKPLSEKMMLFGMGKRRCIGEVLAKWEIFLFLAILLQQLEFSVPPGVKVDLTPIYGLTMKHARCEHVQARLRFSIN
Cytochrome P450 2D6 (Homo sapiens), sequence (P10635 whole entry, looked up): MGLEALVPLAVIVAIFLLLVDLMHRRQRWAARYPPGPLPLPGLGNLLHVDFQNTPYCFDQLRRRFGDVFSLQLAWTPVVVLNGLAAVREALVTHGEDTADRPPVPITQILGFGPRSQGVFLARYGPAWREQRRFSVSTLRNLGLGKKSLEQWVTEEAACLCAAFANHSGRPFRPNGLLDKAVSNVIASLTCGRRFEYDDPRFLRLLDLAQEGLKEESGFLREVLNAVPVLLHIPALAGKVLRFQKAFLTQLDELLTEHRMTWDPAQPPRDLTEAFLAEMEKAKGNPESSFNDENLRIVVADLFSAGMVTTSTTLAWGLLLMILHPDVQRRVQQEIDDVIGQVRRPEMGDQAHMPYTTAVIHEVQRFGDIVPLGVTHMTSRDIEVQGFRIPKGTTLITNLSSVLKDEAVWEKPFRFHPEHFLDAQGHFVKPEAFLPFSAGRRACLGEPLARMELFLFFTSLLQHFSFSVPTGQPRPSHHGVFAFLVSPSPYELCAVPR
Cytochrome P450 2C19 (Homo sapiens), sequence (P33261 whole entry, looked up): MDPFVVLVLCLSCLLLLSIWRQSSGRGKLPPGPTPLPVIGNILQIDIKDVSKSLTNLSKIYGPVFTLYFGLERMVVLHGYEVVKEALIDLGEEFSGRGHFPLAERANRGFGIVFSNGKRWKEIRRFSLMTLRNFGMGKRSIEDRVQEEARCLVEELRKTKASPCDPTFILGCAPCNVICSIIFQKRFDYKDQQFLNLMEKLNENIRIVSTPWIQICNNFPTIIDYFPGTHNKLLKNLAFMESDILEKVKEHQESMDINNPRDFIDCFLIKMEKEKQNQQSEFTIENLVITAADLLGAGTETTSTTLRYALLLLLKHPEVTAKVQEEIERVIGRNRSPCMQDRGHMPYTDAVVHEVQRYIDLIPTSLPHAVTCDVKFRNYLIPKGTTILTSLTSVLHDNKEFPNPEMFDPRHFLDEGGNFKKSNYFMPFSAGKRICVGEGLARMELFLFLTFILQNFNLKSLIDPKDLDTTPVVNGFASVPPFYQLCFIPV
Cytochrome P450 3A4 (Homo sapiens), sequence (P08684 whole entry, looked up): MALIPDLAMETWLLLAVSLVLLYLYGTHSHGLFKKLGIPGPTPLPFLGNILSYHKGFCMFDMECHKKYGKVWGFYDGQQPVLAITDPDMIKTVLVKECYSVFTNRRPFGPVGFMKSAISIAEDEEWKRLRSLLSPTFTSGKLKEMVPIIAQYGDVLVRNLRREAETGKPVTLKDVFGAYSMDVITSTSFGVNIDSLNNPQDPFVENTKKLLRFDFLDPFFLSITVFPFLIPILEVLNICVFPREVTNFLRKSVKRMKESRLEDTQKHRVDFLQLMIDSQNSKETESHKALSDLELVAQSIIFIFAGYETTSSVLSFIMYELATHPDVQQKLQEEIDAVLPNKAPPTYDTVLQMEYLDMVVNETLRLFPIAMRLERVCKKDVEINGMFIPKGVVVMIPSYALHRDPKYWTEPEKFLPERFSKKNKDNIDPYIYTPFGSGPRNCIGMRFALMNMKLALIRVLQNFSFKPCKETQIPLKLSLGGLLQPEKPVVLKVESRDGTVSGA
Voltage-gated inwardly rectifying potassium channel KCNH2 (Homo sapiens), sequence (Q12809 whole entry, looked up): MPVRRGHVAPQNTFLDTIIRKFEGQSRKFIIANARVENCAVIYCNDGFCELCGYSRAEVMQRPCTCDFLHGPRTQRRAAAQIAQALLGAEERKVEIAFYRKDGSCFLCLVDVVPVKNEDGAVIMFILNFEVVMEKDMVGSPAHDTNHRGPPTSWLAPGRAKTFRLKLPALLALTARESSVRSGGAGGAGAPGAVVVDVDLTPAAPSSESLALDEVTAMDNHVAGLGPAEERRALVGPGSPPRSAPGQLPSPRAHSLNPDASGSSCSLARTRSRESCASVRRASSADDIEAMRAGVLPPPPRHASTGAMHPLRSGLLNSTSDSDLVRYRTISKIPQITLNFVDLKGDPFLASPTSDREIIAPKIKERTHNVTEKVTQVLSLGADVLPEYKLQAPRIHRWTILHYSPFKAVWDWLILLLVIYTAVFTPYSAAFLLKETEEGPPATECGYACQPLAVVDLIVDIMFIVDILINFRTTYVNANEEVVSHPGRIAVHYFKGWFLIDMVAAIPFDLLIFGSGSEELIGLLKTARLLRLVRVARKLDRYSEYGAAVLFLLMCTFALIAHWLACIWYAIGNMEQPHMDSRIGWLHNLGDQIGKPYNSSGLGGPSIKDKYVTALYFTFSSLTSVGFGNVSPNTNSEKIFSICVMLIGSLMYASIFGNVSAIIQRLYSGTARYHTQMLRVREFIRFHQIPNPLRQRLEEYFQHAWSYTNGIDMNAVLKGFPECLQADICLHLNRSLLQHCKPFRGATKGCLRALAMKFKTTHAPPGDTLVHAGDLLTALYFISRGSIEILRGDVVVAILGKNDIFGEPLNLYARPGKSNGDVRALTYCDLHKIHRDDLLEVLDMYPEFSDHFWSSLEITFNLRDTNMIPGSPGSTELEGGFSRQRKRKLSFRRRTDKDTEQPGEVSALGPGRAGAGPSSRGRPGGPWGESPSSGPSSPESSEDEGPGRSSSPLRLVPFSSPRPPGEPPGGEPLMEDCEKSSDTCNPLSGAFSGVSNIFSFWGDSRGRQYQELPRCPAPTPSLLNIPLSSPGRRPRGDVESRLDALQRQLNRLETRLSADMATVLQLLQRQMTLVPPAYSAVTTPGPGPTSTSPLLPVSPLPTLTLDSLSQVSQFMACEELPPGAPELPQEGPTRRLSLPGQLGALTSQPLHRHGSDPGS
Cytochrome P450 2C9 (Homo sapiens), sequence (P11712 whole entry, looked up): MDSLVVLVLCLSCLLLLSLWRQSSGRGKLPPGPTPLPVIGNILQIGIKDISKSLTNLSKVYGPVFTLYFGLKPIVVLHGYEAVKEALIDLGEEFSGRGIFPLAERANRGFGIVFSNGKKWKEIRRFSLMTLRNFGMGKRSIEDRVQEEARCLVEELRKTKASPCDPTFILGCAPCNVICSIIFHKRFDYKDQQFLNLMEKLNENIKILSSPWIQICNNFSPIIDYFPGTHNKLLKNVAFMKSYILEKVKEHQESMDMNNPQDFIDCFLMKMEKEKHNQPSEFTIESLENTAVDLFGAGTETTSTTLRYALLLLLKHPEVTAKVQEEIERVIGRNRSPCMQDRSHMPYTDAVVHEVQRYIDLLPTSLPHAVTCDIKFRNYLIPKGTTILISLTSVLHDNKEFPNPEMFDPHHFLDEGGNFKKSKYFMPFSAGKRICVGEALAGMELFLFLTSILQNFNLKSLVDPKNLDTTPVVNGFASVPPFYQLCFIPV
Nuclear receptor subfamily 1 group I member 2 (Rattus norvegicus), sequence (Q9R1A7 whole entry, looked up): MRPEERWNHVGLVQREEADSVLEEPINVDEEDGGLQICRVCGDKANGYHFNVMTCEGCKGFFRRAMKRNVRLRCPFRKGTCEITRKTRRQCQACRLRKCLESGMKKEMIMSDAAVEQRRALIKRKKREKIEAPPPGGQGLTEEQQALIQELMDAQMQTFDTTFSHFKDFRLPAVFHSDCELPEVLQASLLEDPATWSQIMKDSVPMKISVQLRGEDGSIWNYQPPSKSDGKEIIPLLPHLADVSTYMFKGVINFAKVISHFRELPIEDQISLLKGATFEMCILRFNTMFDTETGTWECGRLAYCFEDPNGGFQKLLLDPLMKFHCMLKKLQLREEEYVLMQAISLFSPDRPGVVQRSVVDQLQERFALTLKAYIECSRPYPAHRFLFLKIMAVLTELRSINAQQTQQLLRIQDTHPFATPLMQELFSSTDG

O=C(OCC1CO1)C1CCCCC1C(=O)OCC1CO1 (centres undefined)
active: Potency [2] 68.7 µM | Potency [5] 56.5 µM
inactive: Potency [1] | Potency [3] | Potency [4] | Potency [6]

CCCC(C)c1ccccc1O (centres undefined)
active: Potency [10] 35.6 µM
inactive: Potency [7] | Potency [3] | Potency [8] | Potency [9] | Potency [4] | Potency [5] | Potency [6] | Potency [11]

COCCCC/C(=N\OCCN)c1ccc(C(F)(F)F)cc1
inactive: Potency [1] | Potency [2] | Potency [3] | Potency [8]
active: Potency [4] 1.95 µM | Potency [5] 0.692 µM | Potency [10] 3.89 µM | Potency [12] 0.204 µM

CCCCCCCC[P+](CCCCCCCC)(CCCCCCCC)CCCCCCCC
active: Potency [7] 2.42 µM | Potency [8] 13.6 µM | Potency [9] 2.42 µM | Potency [4] 0.141 µM | Potency [5] 7.06 µM | Potency [10] 22.3 µM | Potency [12] 39.7 µM | Potency [6] 0.154 µM | Potency [11] 0.445 µM
inactive: Potency [3]

CCC1OCC(COc2ccc(Oc3ccccc3)cc2)O1 (centres undefined)
inactive: Potency [1] | Potency [2] | Potency [3] | Potency [8] | Potency [4] | Potency [11]
active: Potency [9] 34.4 µM | Potency [5] 17.8 µM | Potency [10] 28.3 µM | Potency [12] 25.2 µM

OCc1c[nH]c2ccccc12
inactive: Potency [1] | Potency [3]
active: Potency [2] 64.8 µM | Potency [9] 24.3 µM | Potency [5] 2.52 µM | Potency [10] 7.52 µM | Potency [12] 29.1 µM

CCCCCCCCCOC(=O)c1ccc(O)cc1
inactive: Potency [3] | Potency [9] | Potency [6]
active: Potency [1] 53.7 µM | Potency [2] 53.7 µM | Potency [5] 1.97 µM | Potency [10] 6.24 µM | Potency [12] 27.9 µM | Potency [11] 39.4 µM

OCCN1CCN(CC/C=C2/c3ccccc3Sc3ccc(C(F)(F)F)cc32)CC1
active: Potency [7] 29.8 µM | Potency [8] 33.5 µM | Potency [4] 6.92 µM | Potency [5] 34.7 µM | Potency [12] 19.5 µM
inactive: Potency [9] | max activation [13] -7.9% | Potency [10]

O=C(OC[C@H]1O[C@@H](OC(=O)c2cc(O)c(O)c(OC(=O)c3cc(O)c(O)c(O)c3)c2)[C@H](OC(=O)c2cc(O)c(O)c(OC(=O)c3cc(O)c(O)c(O)c3)c2)[C@@H](OC(=O)c2cc(O)c(O)c(OC(=O)c3cc(O)c(O)c(O)c3)c2)[C@@H]1OC(=O)c1cc(O)c(O)c(OC(=O)c2cc(O)c(O)c(O)c2)c1)c1cc(O)c(O)c(OC(=O)c2cc(O)c(O)c(O)c2)c1
active: Potency [2] 16.5 µM | Potency [15] 10 µM | Potency [10] 21.5 µM
inactive: caspase activation [1] -2.85% [at 19 µM] | caspase-3/7 activation [3] 0.641% [at 19 µM] | activation [9] -5.98% [at 19 µM] | max activation [13] -10.1% | Potency [14] | activity change, negative = inhibition [4] -17.1% [at 23.6 µM] | Potency [5] | activity change, negative = inhibition [6] 1.88% [at 15.8 µM] | activity change, negative = inhibition [11] -11% [at 23.6 µM]
